Shown is part of a subset that was picked to be rich in hits.
ClpP mod: qHTS Assay for Activators of ClpP; ATP-dependent Clp protease proteolytic subunit (Bacillus subtilis (strain 168)), P80244; purified B. subtilis ClpP, FRET peptide cleavage, 20 min; Potency, µM (titrated, usually from 57.5 µM), inactives show at the top dose activity change, negative = active; hit rate 1.9% among 340,000; AID 651965, 2013; active means well fitted falling curve with a large enough effect; inconclusive means small, poorly fitted or top-dose-only effect; inactive means no such curve, though single readings can be large or run the other way; further: potency means the concentration at half of the fitted maximal effect; the source files actives as falling curves though it sought activators and does not explain the sign; nearly all actives have a fitted effect of over 65% in size
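Purified B. subtilis ClpP, 10 microg/mL final in Tris/HCl pH8 with KCl, BSA, glycerol and Tween-20, cleaved an Abz/nitrotyrosine-quenched decapeptide. Fluorescence (ex 320, em 430) was read at 0 and 20 min at room temperature. Delta was normalized to 5.8 microM ADEP and DMSO/no-enzyme controls.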
Menin-MLL FL inh: displaces fluorescein MLL peptide from human menin; Fluorescence polarization, fluorescein-MLL peptide displacement from menin; FP activity change, % at 61.4 µM; 290,000 tested, under 10 active; active means well fitted curve in the direction sought with a large enough effect in the polarisation, not every such curve was filed as active; inconclusive means small, poorly fitted or top-dose-only effect, or effect the other way, or a change in a side signal; inactive means no such curve, though single readings can be large or run the other way; the % refers to the polarisation; further: % of control where 0% means no effect
p53 reactivation: mutant p53 re-activation in reporter cells. H1299 p53-A138V BP100-luciferase reporter, luminescence, 24 h. hit rate 0.063% among 320,000. Potency, µM (top dose mostly 92.2 µM), inactives show at the top dose activity change, positive = activation, actives largely listed as activators; active means well fitted activation curve with a large enough effect; inconclusive means small, poorly fitted or top-dose-only effect; inactive means no such curve, though single readings can be large or run the other way; further: potency means the concentration at half of the fitted maximal effect; % of control where 0% means no effect; nearly all actives have a fitted effect of over 45% in size
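H1299 (p53-null), stable ts p53-A138V + BP100-Luc; 1000 cells/well, Opti-MEM/10% FBS; cpd 4 pt, 1:5; 24 h, 37 deg C, 5% CO2; detection reagent 10 min RT; luminescence.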
MLL CXXC-DNA inh: MLL CXXC-DNA interaction inhibition. Q03164. MLL-CXXC / FITC-HOXA9 DNA fluorescence polarization. Potency, µM (doses to about 115 µM), without a hit: at the highest dose activity change, negative = inhibition, actives largely listed as inhibitors. hit rate 0.037% among 290,000; active means well fitted inhibition curve with a large enough effect in the polarisation, with a control signal flat, not every such curve was filed as active; inconclusive means small, poorly fitted or top-dose-only effect, or effect the other way, or a change in a side signal; inactive means no such curve, though single readings can be large or run the other way; the % refers to the polarisation; further: potency means the concentration at half of the fitted maximal effect
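Fluorescence polarization: 7 uM MLL-CXXC (stock) preincubated 5 min with compounds, then 50 nM fluorescein-HOX-A9 DNA (stock) added; 30 min ambient. Buffer 50 mM Tris-HCl pH 7.5, 50 mM NaCl, 1 mM DTT, 0.05% BSA.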
Menin-MLL TR inh: displaces Texas Red mutant MLL peptide from human menin; O00255; Potency, µM (doses to about 61.6 µM), inactives show top-dose FP activity change, negative = inhibition, actives largely listed as inhibitors; Menin + Texas Red MLL mutant peptide, fluorescence polarization; hit rate 0.23% among 270,000; active means well fitted inhibition curve with a large enough effect in the polarisation, with a control signal flat, not every such curve was filed as active; inconclusive means small, poorly fitted or top-dose-only effect, or effect the other way, or a change in a side signal; inactive means no such curve, though single readings can be large or run the other way; the % refers to the polarisation; further: potency means the concentration at half of the fitted maximal effect; % of control where 0% means no effect
The depositor's hits bear a star; ? = inconclusive; nt = not tested or not shown; [ ] = dose if it differs, or a comment.

SMILES	ClpP mod	Menin-MLL FL inh	p53 reactivation	MLL CXXC-DNA inh	Menin-MLL TR inh
COc1cc2cc(CN(CCCO)S(=O)(=O)c3ccccc3)c(=O)[nH]c2cc1OC	13µM*	-1	-9%	2%	16%
COCCNC(=O)c1c(N)n(CCC2=CCCCC2)c2nc3ccccc3nc12	-1%	?	-2%	53%	1%
c1ccc2c(-c3nc(-c4ccncc4)no3)cccc2c1	32µM*	2	?	-7%	6%
CN1CCN(c2ccnc(-c3ccc(N(C)C)cc3)n2)CC1	nt	-1	nt	nt	0%
COC(=O)c1c(NC(=O)CN2CCC3(O)CCCCC3C2c2cc(OC)ccc2OC)sc(C)c1C (stereo not given)	28µM*	4	8%	-6%	-5%
O=[N+]([O-])c1cc(C(F)(F)F)ccc1NCCc1c[nH]c2ccc(O)cc12	-3%	0	3%	7%	?
COc1ccc(-c2nc3c(=O)n(C)c(=O)nc-3n(C)n2)cc1	-3%	nt	nt	nt	nt
O=C(Nc1ccccc1-c1nc2ccccc2s1)c1cc(Cl)cc(Cl)c1	0%	nt	nt	nt	nt
N#Cc1cc(-c2ccccc2)cn(Cc2c(Cl)cccc2Cl)c1=O	28µM*	1	-4%	2%	8%
Cc1nnc(Cl)c2nn(-c3ccccc3F)c(C)c12	28µM*	20	3%	41%	-15%
COc1ccc(OC)c(/C=C/C(=O)OCC(=O)Nc2cccc(Oc3ccccc3)c2)c1	35µM*	-1	3%	-1%	5%
COC(=O)c1cc(OC)c(OC)cc1NC(=O)CN1CCCCC1	-16%	0	0%	3%	-5%
Cc1nn(C)cc1CNC(=O)C1CCC(=O)N(Cc2cccc(C(F)(F)F)c2)C1 (stereo not given)	25µM*	nt	-1%	3%	nt
N#Cc1nc(-c2ccccc2F)oc1N1CCN(C(=O)c2ccco2)CC1	31%	-3	-1%	22%	-3%
Cc1cccc(C)c1NC(=O)c1nc(SC(C)C)ncc1Cl	1%	nt	nt	nt	nt
CC(C)C[C@H](NC(=O)[C@H](C)NC(=O)CNC(=O)[C@H](CCCCN)NC(=O)[C@H](CCCN=C(N)N)NC(=O)[C@H](C)NC(=O)[C@H](Cc1ccccc1)NC(=O)[C@@H](N)CCCN=C(N)N)C(=O)N[C@@H](CCCN=C(N)N)C(=O)N[C@@H](CCC(N)=O)C(=O)N[C@@H](CCCCN)C(=O)N[C@@H](CC(N)=O)C(=O)N[C@H](C(N)=O)C(C)C	nt	-15	nt	nt	?
CC(C)c1cc(-c2cc(C(=O)NCc3ccccc3)on2)nc(NCC2CC2)n1	32µM*	-3	6%	15%	nt
CSc1ccccc1C(=O)Nc1cccc([N+](=O)[O-])c1	-21%	7	5%	-6%	36%
Cc1ccc(S(=O)(=O)N(C)C)cc1NC(=O)c1ccc2ccccc2n1	-4%	-7	8%	0%	nt
O=C(NCc1ccc2c(c1)OCO2)c1ccc2c(c1)C(=O)N(Cc1cccnc1)C2=O	18µM*	-2	5%	2%	-15%
CC(C)c1ccc(S(=O)(=O)c2nnn3c2nc(NCCc2ccccc2)c2sccc23)cc1	25µM*	nt	nt	nt	nt
COc1ccc2[nH]c(=O)c(CN(C(=O)c3cccc(Cl)c3)c3ccccc3OC)cc2c1	-22%	nt	nt	nt	nt
CCN(C(=O)CSc1nc2nc(C)cc(C)n2n1)C1CCS(=O)(=O)C1 (stereo not given)	16µM*	-1	4%	7%	-15%
CCN(CC)Cc1cc(Nc2ccnc3cc(Cl)ccc23)ccc1O	-2%	-5	0%	-8%	-2%
CCOC(=O)C(C(C)=O)c1c(Br)c(O)c(O)c2c(C(=O)c3ccc(C)cc3)coc12 (stereo not given)	-2%	2	25µM*	-4%	13%
SMILES	ClpP mod	Menin-MLL FL inh	p53 reactivation	MLL CXXC-DNA inh	Menin-MLL TR inh
Cc1cccc(N2C(=O)N(c3ccccc3C)C3CS(=O)(=O)CC32)c1 (stereo not given)	28µM*	-5	nt	-5%	-2%
CN(C)c1ccc(C=Nc2ccc(N(C)C)cc2)cc1	2%	1	40µM*	2%	?
COc1ccc2oc(C(=O)OCC(=O)N3CCN(C(C)=O)CC3)c(C)c2c1	25µM*	nt	-10%	nt	nt
Cc1cccc(C)c1Nc1c(-c2ccsc2)nc2ccccn12	28µM*	nt	nt	nt	nt
CCOC(=O)c1ccc(NC(=O)CCS(=O)(=O)c2ccc(Br)s2)cc1	32µM*	2	1%	9%	nt
COC(=O)c1ccc(/C=C/c2ccc3cccc(OC)c3n2)cc1	13µM*	-1	-1%	?	2%
COc1cccc(NC(=O)c2ccccc2OCC(=O)Nc2ccc(Br)cc2)c1	-13%	nt	nt	nt	nt
CCC(=O)Nc1nc(C)c(-c2csc(Nc3cccc(O)c3)n2)s1	?	9	28µM*	12%	?
Cc1cc(=O)oc2cc(OCC3CC(c4ccccc4)=NO3)ccc12 (stereo not given)	28µM*	4	?	6%	4%
O=C(CSc1ncccc1-c1nc2ccccc2[nH]1)N1CCCCC1	?	1	4%	1%	7%
Cc1c(CC(=O)NCCc2ccccc2)c(=O)oc2c(C)c3occ(C(C)(C)C)c3cc12	32µM*	nt	nt	nt	nt
COc1ccc(NC(=O)Cc2nnc(SCC(=O)Nc3cc(C)ccc3OC)n2C)cc1	25µM*	-1	nt	-5%	-18%
CCCCNC(=O)Cn1c(SCc2cccc(F)c2)nc2ccncc21	-16%	nt	nt	nt	nt
COc1cccc2nccc(/C=C/c3ccc(N(C)C)cc3)c12	-2%	nt	nt	nt	nt
Cc1ccc(S(=O)(=O)N2CCN(c3nc(-c4cncn4C)nc4ccccc34)CC2)cc1	32µM*	nt	nt	nt	nt
CC(C)CCNC(=O)c1c[nH]c2ccc(S(=O)(=O)N3CCC4(CC3)OCCO4)cc2c1=O	?	0	-1%	-7%	-1%
CC1(C)CCCN(C(=O)c2coc(=O)c(Br)c2)C1	25µM*	?	2%	-16%	7%
O=C(CCc1ccccc1)NCCCNC(=O)CCc1ccccc1	2%	nt	-1%	nt	nt
CC1CC=CC2C1C(=O)N(Cc1ccccc1)C2c1ccc(Br)cc1F (stereo not given)	nt	-1	nt	nt	-9%
CCn1cc(S(=O)(=O)c2ccccc2)c(=O)c2cc(F)c(N3CCCCCC3)cc21	32µM*	nt	nt	nt	nt
CCCCn1c(=NC(=O)c2cccnc2)c(C#N)cc2c(=O)n3cccc(C)c3nc21	?	2	2%	-18%	-2%
COCCn1c(=NC(=O)c2sc3ccccc3c2Cl)sc2cc(S(N)(=O)=O)ccc21	22µM*	8	-9%	18%	3%
NS(=O)(=O)c1cccc(NC(=O)c2ccccc2NS(=O)(=O)c2ccc(F)cc2)c1	nt	-7	1%	-10%	?
CCOc1cc(CNc2ccc(N3CCCC3)cc2)cc(Cl)c1OC	-27%	-4	-13%	-1%	?
O=C(COc1cccc(F)c1)N1c2ccccc2Sc2ccccc21	1%	3	-3%	6%	-11%
Cc1ccc(CNC(=O)c2ccc(NC(=O)N3CCSc4ncccc43)cc2)cc1	4%	nt	nt	nt	nt
Cc1ccc(S(=O)(=O)N2CCC(c3nc(-c4cccs4)nc4ccccc34)CC2)cc1	-13%	nt	nt	nt	nt
CCCCCC(=O)N1CCN(CCN=CC2=C(O)CC(c3ccco3)CC2=O)CC1 (stereo not given)	1%	3	5%	-7%	-6%
CCCCn1c(=NC(=O)c2ccco2)c(C(=O)OCC)cc2c(=O)n3ccccc3nc21	-4%	1	11%	-4%	-6%

Compound activity as filed in PubChem.
